The text below walks through data of PubChem BioAssay AID504842 (National Center for Advancing Translational Sciences (NCATS), 2011).

Each structure is given as a SMILES string. The campaign covered roughly 330,000 compounds. About 100 (0.03%) were called active. Inconclusive results (about 1%) are left out. The full list was thinned out, with actives kept by preference. A number with no mark means an inactive call. The call rests on the fitted dose curve; in most records, active means well fitted inhibition curve with a large enough effect; inconclusive means small, poorly fitted or top-dose-only effect; inactive means flat fitted curve, though single readings scatter.
On the % scale 0 is the no-effect control and ±100 the full control effect; potency means the concentration at half of the fitted maximal effect.

This assay relates to Chaperonin Mm-Cpn (Methanococcus maripaludis). The assay can be described thus: Inhibitors of TCP-1 ring complex (TRiC) of Methanococcus maripaludis (MmCpn): qHTS. Further: nearly all actives have a fitted effect of over 80% in size.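 On Potency: enzyme at 25 nM with ATP substrate at 10 µM during the reaction.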 Conditions: purified Mm-Cpn ATPase, ADP Transcreener TR-FRET; series mostly up to 76.9 µM; activity, negative = inhibition: at the top concentration. The source says:
The eukaryotic chaperonin TRiC (for TCP-1 ring complex) is an essential and conserved chaperone required for the folding and activation of 10-15% of the proteins encoded by the human genome. […] The TRiC complex consist of two stacked 7-9 membered rings, each containing a central cavity. Substrates are folded within the cavity in an ATP-dependent manner. TRiC is a complex of eight different, essential proteins. As each of the genes encoding the eight subunits is essential for cell viability and no protocol has been developed to over-express this enzyme to high levels. That is why several groups studying the TRiC chaperonin have turned to the archaeal homolog of TRiC, Methanococcus maripaludis (Mm-CPN), and have used this enzyme as a model system for the study of the type II chaperonin family. Small molecule inhibitors of the Mm-CPN enzyme would be extremely useful to study the mechanism of chaperonin activity. Importantly, TRiC and Mm-CPN both require ATP hydrolysis for function. Furthermore, the ATP binding sites are highly conserved among these type II chaperonins. This provides us with an easy, well tested and straightforward assay to identify inhibitors of chaperonin activity. The Mm-CPN assay was developed in 1536-well plate format using the HTRF Transcreener ADP assay kit (Cisbio, Bedford, MA). This assay applied the time resolved fluorescence resonance energy transfer (TR-FRET) principle. ATP in the presence of Mm-CPN is converted to ADP + Pi. An antibody labeled with Eu3+-Cryptate specific and bound to ADP labeled with […] (d2) competes with the unlabeled ADP generated by Mm-CPN. The resulting TR-FRET signal is inversely proportional to the concentration of ADP in the sample. In this assay a reduction in TR-FRET signal is observed with ATP turnover. NIH Chemical Genomics Center [NCGC] NIH Molecular Libraries Probe Centers Network [MLPCN] MLPCN Grant: DA030554-01A1 Assay Submitter (PI): Judith Frydman, Stanford University
Purified Mm-CPN was supplied by the laboratory of Dr. Judith Frydman. Protein samples were stored at -80C as single use aliquots. Protein was thawed in ambient temperature water bath and placed on ice once thawed. Buffer was prepared fresh day of screen. The buffer composition below was used to prepare the working solution of the Mm-CPN protein and ATP substrate. The buffer is comprised of 30 mM TRIS pH 7.4, 100mM KCl, 5mM MgCl2, and 1mM DTT. A final concentration of 25nM Mm-CPN and 10uM ATP per well were used in the screen. Instructions according to the manufacturer were followed for the ADP Transcreener kit. Used 1536 well Greiner white, medium binding (MB), solid bottom plates. Plates were read on the PerkinElmer EnVision plate reader using Excitation = 320 nm and Emission = […], 665 nm. Protocol- 1.Dispense 1.5ul per well of working [Mm-CPN] = 50nM (or 75 ng / well) 2.Spin plate at 1000 rpm for 30 seconds 3.23nl of compound transferred per well 4.Incubate at 37degC for 10 minutes 5.Dispense 1.5ul per well of working [ATP] = 20uM 6.Incubate at 37degC for 30 minutes 7.Dispense 3ul per well of Anti-ADP Cryptate / ADP-d2 mix (prepared as instructed by Cisbio) 8.Incubate at ambient for 30 minutes 9.Read using EnVision
(In qHTS, concentration-response curves come from the screen itself.)
As to `O=C(O)C1CCN(C(=O)c2cc(F)cc3c2OCOC3)CC1`, the “activity, negative = inhibition” value was 2.42%.

As for `Cc1ccc(NC(=O)Cn2cccc2C2=NC(c3ccccc3)CO2)c(C)c1` (stereo not drawn), the “activity, negative = inhibition” value is -0.418%.

As for `CCc1nnc(NC(=O)C2CCN(C(=O)c3ccccc3C)CC2)s1`, the “activity, negative = inhibition” value was 0.687%.

Turning to `CCOC(=O)c1ccccc1NC(=O)COC(=O)C(Cc1c[nH]c2ccccc12)NC(C)=O` (stereo not drawn), the “activity, negative = inhibition” value was -1.13%.

With `O=C(COC(=O)Cn1[nH]c(=O)c2ccccc2c1=O)Nc1ncc(Cl)cc1Cl`, the “activity, negative = inhibition” value was 0.0983%.

With `CCOc1ccccc1NS(=O)(=O)c1cc2c3c(c1)C(C)C(=O)N3CCC2` (stereo not drawn), the “activity, negative = inhibition” value is -0.707%.

Consider `CC(C)OC(=O)C(C#N)c1nc2ccccc2nc1N1CCN(Cc2ccc3c(c2)OCO3)CC1` (stereo not drawn), for which the “activity, negative = inhibition” value is -0.332%.

On to `CC(=O)Nc1cccc(C(=O)OCC(=O)NCc2cc(C)c(O)c(C)c2)c1`, for which the “activity, negative = inhibition” value was 0.893%.

Regarding `Nc1ccc(Nc2cc(O)c3ncccc3c2)cc1`, the “activity, negative = inhibition” value is -3.06%.

With `O=C(Nc1cccnc1)c1noc2c1CCCCC2`, the “activity, negative = inhibition” value is -0.428%.

Consider `CCCCc1ccc(NC(=O)CN2C(=O)NC(Cc3ccccc3)C2=O)cc1` (stereo not drawn), for which the “activity, negative = inhibition” value is -0.0707%.

`Cc1nc(-c2ccc(F)cc2)c(CC(=O)Nc2cccc(S(=O)(=O)N3CCOCC3)c2)s1`: the “activity, negative = inhibition” value is -1.11%.

As for `Cc1cccc(N2CCN(S(=O)(=O)c3ccc4[nH]c(=O)c(=O)[nH]c4c3)CC2C)c1` (stereo not drawn), the “activity, negative = inhibition” value was -2.27%.

Turning to `Cc1ccc(-n2nc3c(=O)n(C(C)C(=O)NCc4ccc5c(c4)OCO5)nc(C)c3c2C)cc1` (stereo not drawn), the “activity, negative = inhibition” value is -0.0835%.

Turning to `O=C1CC(=O)Nc2cc(S(=O)(=O)N3CCN(c4cccc(C(F)(F)F)c4)CC3)ccc2N1`, the “activity, negative = inhibition” value was 3.32%.

On to `CSCC[C@H](NC(=O)CCCn1nnc2ccccc2c1=O)C(=O)O`, for which the “activity, negative = inhibition” value is -0.098%.

With `Cc1cc(Cl)ccc1NNC(=O)c1snnc1C`, the “activity, negative = inhibition” value was 5.25%.

Consider `CCOC(=O)c1sc(NC(=O)CSc2nc3c(c(=O)n2-c2ccccc2)SCC3)c(C(=O)OCC)c1C`, for which the “activity, negative = inhibition” value was -1.33%.

For `CSc1nc2ccccc2cc1/C=C(\C#N)c1ccc(Cl)cc1Cl`, the “activity, negative = inhibition” value was 2.17%.

For the compound `C/C=N/N(c1ccccc1)c1ccccc1`, the “activity, negative = inhibition” value is -0.868%.

On to `O=C(CSc1nnc(CN2CCCC2)n1-c1ccc(F)cc1)c1ccc2c(c1)OCO2`, for which the “activity, negative = inhibition” value was -11%.

With `CCOC(=O)Cc1csc(SCc2cc(=O)oc3cc(O)ccc23)n1`, the “activity, negative = inhibition” value is 0.962%.

For `CN(C)CCCNc1c2c(c(C#N)c3nc4ccccc4n13)CCC2`, the “activity, negative = inhibition” value was -0.924%.

As to `C=CCC(NCCCO)c1cccc(OC)c1OC` (stereo not drawn), the “activity, negative = inhibition” value is -2.38%.

Consider `Cn1c2cc(B(O)O)sc2c2cnn(Cc3ccccc3F)c(=O)c21`, for which the “activity, negative = inhibition” value was -0.659%.

Take `Cc1ccc(NC(=O)Nc2cccnc2)cc1`: the “activity, negative = inhibition” value is 1.12%.

As to `CC(c1ccccc1)n1c(NCCCn2ccnc2)nc2c1c(=O)[nH]c(=O)n2C` (stereo not drawn), the “activity, negative = inhibition” value is 0.8%.

Regarding `COc1cccc(-n2c(N)cc(=O)nc2SCC(=O)Nc2cc(C)on2)c1`, the “activity, negative = inhibition” value was 0.0443%.

On to `O=C(CCC(=O)Nc1ccccc1)N/N=C/c1ccccc1F`, for which the “activity, negative = inhibition” value is 0.276%.

As for `CC(C)c1nc2oc3c(N4CCN(C)CC4)ncnc3c2c2c1CCC2`, the “activity, negative = inhibition” value is -8.03%.

Take `COc1ccc2c3c(c(=O)oc2c1)C1O[C@](CCCCN2C(=O)c4ccccc4C2=O)(Cc2c1ccc1ccccc21)O3`: the activity, negative = inhibition is 1.5% [at 15.4 µM].

Take `COc1ccc(O)c(/C=N/N=C/c2cccc([N+](=O)[O-])c2)c1`: the “activity, negative = inhibition” value was 1.75%.

Regarding `O=C(Nc1ccncc1)c1cc(-c2ccccn2)nc2ccc(Br)cc12`, the Potency is 44.7 µM (active).

Turning to `CCOC(=O)c1cc(-c2ccc(Cl)s2)nc2c1c(C)nn2C`, the “activity, negative = inhibition” value is -7.1%.

In the case of `CCCCOP(=O)(c1ccc(N(C)C)cc1)C(O)c1cc(OC)ccc1OC` (stereo not drawn), the “activity, negative = inhibition” value was 2.81%.

`O=c1[nH]c(CSc2ccccc2)nc2c1oc1ccccc12`: the “activity, negative = inhibition” value is 1.87%.

With `Cn1c2c(c(=O)n(C)c1=O)C(c1cccc(F)c1)C(C#N)=C(N)O2` (stereo not drawn), the “activity, negative = inhibition” value was -1.49%.

In the case of `O=C(CCl)Nc1ccc(Sc2ccc(NC(=O)CCl)cc2)cc1`, the “activity, negative = inhibition” value was -5.44%.
